The record followed here is PubChem BioAssay (NCI).

This is part of a sample that, as a whole, favours compounds with a hit. Of some 79,000 tested, about 15% had one in any assay. A number with no mark means an inactive call. Calls of active or inactive are those of the source. Cut-off read from the data, not from the text of the source: active = growth inhibition above about 70%; inactive = the rest.

A short description of this assay: NCI Yeast Anticancer Drug Screen. Data for the mlh1 rad18 strain (AID 175). The conditions noted are these: S. cerevisiae mlh1 rad18 strain growth inhibition; at 50.0 µM; active compounds read high. The method, boiled down: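 Growth inhibition of the yeast strain was measured after compound exposure and expressed relative to vehicle-treated controls. The strain carries defined defects in DNA damage repair.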
In the case of `CCC(C)(C)c1ccc(OCCOc2ccc(C(=O)O)cc2[N+](=O)[O-])cc1`, the growth inhibition was -20.1%. With `CC(C)CN(CC(C)C)/N=C/c1cc([N+](=O)[O-])ccc1O` the figure was -14.8%. The result for `COc1ccc(C=Nc2c(N)[nH]c(=S)[nH]c2=O)cc1` reads -51.7%.

On to `O=C(OC1CCC(c2ccccc2)C1)c1cc([N+](=O)[O-])cc([N+](=O)[O-])c1` (stereo not given), for which the growth inhibition was 58.1%. The result for `O=C1c2ccccc2C(=O)N1Cl` reads -5.75%; that for `CCOC(=O)O/C(C)=C\c1ccccc1Cl`, 5.7%; that for `CCC1(c2ccccc2)CCCC/C1=N/NC(N)=O` (stereo not given), -8.7%.

On to `Cc1ccc(S(=O)(=O)N/N=C/C(O)C(O)C(O)C(O)CO)cc1` (stereo not given), for which the growth inhibition was 12.3%. The result for `Cc1ccc(CO)cc1` reads 21.7%; that for `O=C(CN1CCCc2ccccc21)c1ccccc1`, 10.4%.

On to `C/C=C/C1OCC(C)([N+](=O)[O-])CO1` (stereo not given), for which the growth inhibition is 31.1%. Regarding `N=C(Oc1ccccc1)c1ccccc1`, the growth inhibition is 6.45%.

For `CCOC(=O)CN/N=C(\N)CSS(=O)(=O)O`, the growth inhibition is 3.05%. With `Cc1ccccc1N=CC(C=O)[N+](=O)[O-]` (stereo not given) the figure was -5.65%; with `CCCCCCCCCCCCCCC[N+](C)(C)C`, 99.5% (active); with `CC(=O)O[C@@H]1[C@H]2O[C@H]2[C@H]2O[C@@]2(COC(=O)c2ccccc2)[C@H]1OC(C)=O`, -38.5%.

On to `CSc1nnc2c3ccccc3ccn12`, for which the growth inhibition was 52.5%.

As for `CC(=O)c1cccc(NC(=O)C(=O)C(C(=O)NN)c2ccccc2)c1` (stereo not given), the growth inhibition is 15.9%. In the case of `CN1CCCn2c(nc3ccccc3c2=O)C1`, the growth inhibition is -4.35%. Regarding `O=C(O)Cc1ccc2ccccc2c1Br`, the growth inhibition is 14.3%. On to `CCOC(=O)c1c(-c2ccc([N+](=O)[O-])cc2)c(C#N)n(-c2ccccc2)c1C`, for which the growth inhibition is 6.1%.

With `Cc1[nH]c2c(C)ccc(C)c2c1CC(=O)O`, the growth inhibition was 10.2%.

On to `CCOC(=O)c1c(O)csc1N`, for which the growth inhibition is 10.7%. With `O=CC1CCCc2ccccc21` (stereo not given) the figure was 5.6%. For the compound `CN(C)Cc1cc(O)c(O)c(CN(C)C)c1`, the growth inhibition is 13.1%. With `NCCNCCCNC(=O)c1cc(-c2ccccc2)nc2ccccc12` the figure was -3.95%; with `O/N=C1\CC2(N3CCOCC3)CCC1(Cc1ccccc1)CC2`, 49.4%; with `COC(=O)c1ccc(O)c(CN(C)C)c1`, 18.8%. As for `C[N+]1(C)CCCC(CN2c3ccccc3Sc3ccccc32)C1` (stereo not given), the growth inhibition is 15.4%.

Turning to `Cc1nc(/N=C(/N)N(C)C)[nH]c(=O)c1C`, the growth inhibition was 19.9%. The result for `CC(C)(CC1(C)NC(=O)NC1=O)OCc1ccccc1` (stereo not given) reads 1.95%; that for `CCCCCCn1c(=O)cc2n(c1=O)CCC2`, -3.4%; that for `CCOCC(=O)N[C@H]1CCc2cc(OC)c(OC)c(OC)c2-c2ccc(OC)c(=O)cc21`, 4%.

Regarding `COc1ccc(C=Nc2ccc(O)cc2)cc1`, the growth inhibition was -13.9%. The result for `O=C(Cc1ccccc1CC(=O)Oc1ccccc1)Oc1ccccc1` reads 5.75%. On to `COC(=O)C(=O)C(C(=O)c1cccc2ccccc12)c1nc2n(c1O)C(=N)N=N2` (stereo not given), for which the growth inhibition is 0.8%. Regarding `CC(=O)ON=C(C1CC1)C1CC1`, the growth inhibition is -3.3%. The result for `O=[N+]1C=CC(=NN=c2ccn([O-])cc2)C=C1` reads 26.9%; that for `Nc1c(Cl)cnn2nnnc12`, -4.25%.

Consider `C=CCOC(=O)c1cccc(C(=O)OCC=C)c1`, for which the growth inhibition was 33.8%.
